From PubChem BioAssay (EPA / NIEHS) come the findings set out here.

SMILES strings stand for the structures. Results filed as inconclusive are left out. The source made the active and inactive calls. The calls were made as follows, unless noted: active = hit-call score of the fitted dose curve at least 0.9, where 1 is the maximum; inactive = score below 0.9.

Assay [1] can be described thus: BSK_3C_VCAM1: BioMAP Diversity Plus: 3C Assay for Vascular cell adhesion molecule 1 (VCAM1) Biomarker Activity (AID 2282999). Conditions: BioMAP 3C HUVEC, VCAM1 ELISA, cytokine-stimulated; actives raise or lower the signal. In short, it runs like this:
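Activity fitted in both directions relative to DMSO, with ELISA measurement of the surface marker on primary HUVEC (3C) at 24 h post-treatment; parallel SRB staining (0.1% SRB, TCA-fixed, 560 nm) flagged overt cytotoxicity.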
Background: An ELISA detects its analyte on a solid surface through an enzyme-linked reagent.

A short description of assay [2]: BSK_4H_Eotaxin3: BioMAP Diversity Plus: 4H Assay for Eotaxin 3 Biomarker Activity (AID 2283000).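 As to outcome: CCL26 protein level quantified by ELISA in parallel with SRB cytotoxicity check.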 Conditions: primary human endothelial cells (HUVEC); actives raise or lower the signal. The gist of the method: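 Endothelial primary cells (human umbilical vein) exposed to compound for 24 h. ELISA detection of Eotaxin-3.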
Assay [3] addresses human Peroxisome Proliferator-activated Receptor alpha (PPARa), PPARA (gene 5465) (UniProt Q07869). In words: ATG_PPARa_TRANS: Attagene TRANS-FACTORIAL HepG2 Assay for human Peroxisome Proliferator-activated Receptor alpha (PPARa) (AID 2283001; active = hit-call score of the fitted dose curve at least 0.9, where 1 is the maximum). The gist of the method: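 Transfected HepG2 cells treated with test chemical for 24 h. RNA isolated, reverse-transcribed with oligo(dT), PCR-amplified, FAM-labelled and HpaI-digested. Fragments sized by capillary electrophoresis; gain-of-signal fit relative to DMSO.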

Assay [4] concerns the target human Peroxisome Proliferator-activated Receptor delta (PPARd), PPARD (gene 5467) (UniProt Q03181). In words: ATG_PPARd_TRANS: Attagene TRANS-FACTORIAL HepG2 Assay for human Peroxisome Proliferator-activated Receptor delta (PPARd) (AID 2283002; active = hit-call score of the fitted dose curve at least 0.9, where 1 is the maximum). In short, it runs like this:
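Transient HepG2 transfection (multiple GAL4-UAS RTUs, chimeric receptor-Gal4); 24 h dosing; total RNA → oligo(dT) RT → PCR → 6-FAM primer extension → HpaI cut → CE. Positive direction vs DMSO.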

Read-out in assay [5]: Intercellular Adhesion Molecule 1 (ICAM1), ICAM1 (gene 3383)
The assay can be described thus: BSK_3C_ICAM1: BioMAP Diversity Plus: 3C Assay for Intercellular Adhesion Molecule 1 (ICAM1) Biomarker Activity (AID 2283003). Conditions: primary human endothelial cells (HUVEC); actives raise or lower the signal. The gist of the method:
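Using DMSO as baseline, bidirectional curve fitting was applied to ICAM-1 ELISA signals from HUVEC in the 3C system, measured 24 h after compound addition.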

A short description of assay [6]: BSK_3C_Proliferation: Cell Proliferation Assessment in the BioMAP Diversity Plus: 3C Assay (AID 2283006).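 As to AC50: potency may reflect either rise or fall in cell number versus DMSO.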 Conditions: primary human endothelial cells (HUVEC). The gist of the method:
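Measured here: sulforhodamine B (0.1%) staining of TCA-fixed sub-confluent umbilical vein endothelial cultures 48 h post-dosing, absorbance 560 nm. DMSO served as negative control and baseline; both signal gain and loss were modelled.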

For assay [7], the target named is Peroxisome proliferator-activated receptor gamma (Homo sapiens) (UniProt P37231). The assay can be described thus: ATG_PPARg_TRANS: Attagene TRANS-FACTORIAL HepG2 Assay for human Peroxisome Proliferator-activated Receptor-gamma (PPARg) (AID 2283007; active = hit-call score of the fitted dose curve at least 0.9, where 1 is the maximum). The gist of the method: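 Chimeric NR-Gal4 transactivation is measured in transiently transfected HepG2 cells by reporter mRNA induction at 24 h. Detection uses RT-PCR with fluorescent labelling and capillary electrophoresis; DMSO defines baseline.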
Sequence of Peroxisome proliferator-activated receptor gamma (Homo sapiens) (P37231 whole entry, looked up, the tested form may be a part): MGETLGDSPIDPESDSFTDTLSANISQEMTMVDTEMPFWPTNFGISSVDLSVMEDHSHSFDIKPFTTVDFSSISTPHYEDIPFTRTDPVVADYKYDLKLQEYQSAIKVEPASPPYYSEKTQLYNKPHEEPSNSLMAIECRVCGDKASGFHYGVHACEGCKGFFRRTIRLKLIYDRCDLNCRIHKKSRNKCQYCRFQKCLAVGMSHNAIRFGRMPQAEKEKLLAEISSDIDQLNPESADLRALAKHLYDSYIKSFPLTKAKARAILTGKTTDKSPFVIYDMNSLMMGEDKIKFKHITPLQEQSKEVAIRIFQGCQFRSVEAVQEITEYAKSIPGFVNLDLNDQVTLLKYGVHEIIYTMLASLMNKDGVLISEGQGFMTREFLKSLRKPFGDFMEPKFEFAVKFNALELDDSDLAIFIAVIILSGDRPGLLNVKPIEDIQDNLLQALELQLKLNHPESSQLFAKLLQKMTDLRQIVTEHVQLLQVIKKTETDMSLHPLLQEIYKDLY

Assay [8] concerns the target Nuclear receptor subfamily 1 group I member 2 (Homo sapiens) (UniProt O75469). In words: ATG_PXR_TRANS: Attagene TRANS-FACTORIAL HepG2 Assay for human Pregnane X Receptor (PXR) (AID 2283008; active = hit-call score of the fitted dose curve at least 0.9, where 1 is the maximum). In short, it runs like this: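 Multiplexed TRANS reporter panel in HepG2; this component tracks PXR-Gal4-driven reporter mRNA after 24 h dosing, measured by RT-PCR with capillary electrophoresis fluorescence, fitted against DMSO.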

For assay [9], the target named is human RAR-related Orphan Receptor beta (RORb), RORB (gene 6096) (UniProt Q92753). The assay can be described thus: ATG_RORb_TRANS: Attagene TRANS-FACTORIAL HepG2 Assay for human RAR-related Orphan Receptor beta (RORb) (AID 2283010; active = hit-call score of the fitted dose curve at least 0.9, where 1 is the maximum). In short, it runs like this: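 Multiplexed transcription-factor reporter assay: HepG2 cells transiently carrying NR-Gal4/GAL4-UAS constructs, 24 h treatment, mRNA quantified by RT-PCR plus capillary electrophoresis fluorescence; activity scored as induction over DMSO.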
Sequence of human RAR-related Orphan Receptor beta (RORb), RORB (gene 6096) (Q92753 whole entry, looked up, the tested form may be a part): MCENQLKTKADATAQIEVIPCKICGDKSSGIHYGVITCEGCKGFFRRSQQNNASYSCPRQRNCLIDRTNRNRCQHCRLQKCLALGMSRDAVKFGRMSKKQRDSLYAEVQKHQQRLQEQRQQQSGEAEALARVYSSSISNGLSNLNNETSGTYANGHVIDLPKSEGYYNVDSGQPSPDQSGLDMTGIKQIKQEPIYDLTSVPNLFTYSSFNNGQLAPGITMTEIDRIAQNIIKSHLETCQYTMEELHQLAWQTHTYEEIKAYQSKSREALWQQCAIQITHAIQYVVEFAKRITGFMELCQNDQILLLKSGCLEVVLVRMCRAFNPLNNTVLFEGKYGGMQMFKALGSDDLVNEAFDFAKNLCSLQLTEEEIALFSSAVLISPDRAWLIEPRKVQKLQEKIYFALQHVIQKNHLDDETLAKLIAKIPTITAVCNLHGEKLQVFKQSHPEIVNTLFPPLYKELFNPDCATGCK

The target in assay [10] is human Retinoid X Receptor beta (RXRb), RXRB (gene 6257) (UniProt P28702). The assay can be described thus: ATG_RXRb_TRANS: Attagene TRANS-FACTORIAL HepG2 Assay for human Retinoid X Receptor beta (RXRb) (AID 2283013; active = hit-call score of the fitted dose curve at least 0.9, where 1 is the maximum). The gist of the method:
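After a 24 h incubation with test chemical, transfected HepG2 cells carrying NR-Gal4 fusions and GAL4-UAS reporter transcription units yield RNA whose reporter cDNA is FAM-labelled, HpaI-cut and sized by capillary electrophoresis; increases over DMSO are scored.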

Assay [11] addresses human Thyroid Receptor alpha (THRa1), THRA (gene 7067) (UniProt P10827). In words: ATG_THRa1_TRANS: Attagene TRANS-FACTORIAL HepG2 Assay for human Thyroid Receptor alpha (THRa1) (AID 2283014; active = hit-call score of the fitted dose curve at least 0.9, where 1 is the maximum). In short, it runs like this: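 First, HepG2 cells receive multiple GAL4-UAS reporter units and the chimeric receptor. They are then dosed for 24 h, after which RNA is reverse-transcribed, amplified, labelled, HpaI-cut and sized by capillary electrophoresis; gain relative to DMSO is scored.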

Read-out in assay [12]: E-selectin (Homo sapiens) (UniProt P16581)
In words: BSK_3C_Eselectin: BioMAP Diversity Plus: 3C Assay for Eselectin Biomarker Activity (AID 2283015).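 As to outcome: cell surface E-selectin protein quantified by ELISA 24 h after dosing.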 Conditions: primary human endothelial cells (HUVEC); actives raise or lower the signal. In short, it runs like this: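 Human vascular endothelium from umbilical vein is exposed to test chemicals for 24 h. E-selectin levels are read by ELISA and compared with DMSO controls.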

Read-out in assay [13]: Interleukin-1 alpha (IL1a), IL1A (gene 3552)
In words: BSK_BE3C_IL1a: BioMAP Diversity Plus: BE3C Assay for Interleukin-1 alpha (IL1a) Biomarker Activity (AID 2283016). Conditions: primary human bronchial epithelial cells; actives raise or lower the signal. In short, it runs like this: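 Measured in human lung primary bronchial epithelial cells: IL-1a by ELISA at 24 h after dosing, with bidirectional fitting against DMSO.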

Read-out in assay [14]: Monocyte Chemoattractant Protein-1 (MCP1), CCL2 (gene 6347)
In words: BSK_4H_MCP1: BioMAP Diversity Plus: 4H Assay for Monocyte Chemoattractant Protein-1 (MCP1) Biomarker Activity (AID 2283018). Conditions: primary human endothelial cells (HUVEC); actives raise or lower the signal. The gist of the method:
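Primary human umbilical vein endothelium is exposed to chemical for 24 h before MCP-1 is assayed by ELISA. Concentration-response fitted bidirectionally relative to DMSO.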

Assay [15] concerns the target human Retinoic Acid Receptor beta (RARb), RARB (gene 5915) (UniProt P10826). In words: ATG_RARb_TRANS: Attagene TRANS-FACTORIAL HepG2 Assay for human Retinoic Acid Receptor beta (AID 2283004; active = hit-call score of the fitted dose curve at least 0.9, where 1 is the maximum). The gist of the method:
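HepG2, transient MRTU transfection, NR–Gal4 chimera, 24 h treatment; RT-PCR plus CE fluorescence detection of reporter mRNA; gain of signal vs DMSO.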

In assay [16] the target is Retinoic acid receptor RXR-alpha (Homo sapiens) (UniProt P19793). The assay can be described thus: ATG_RXRa_TRANS: Attagene TRANS-FACTORIAL HepG2 Assay for human Retinoid X Receptor alpha (RXRa) (AID 2283012; active = hit-call score of the fitted dose curve at least 0.9, where 1 is the maximum). In short, it runs like this: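 Chimeric NR-GAL4 trans-activation in HepG2, 24 h treatment; reporter transcripts quantified by fluorescence on capillary electrophoresis, analysed for upward change from DMSO.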
Sequence of Retinoic acid receptor RXR-alpha (Homo sapiens) (P19793 whole entry, looked up, the tested form may be a part): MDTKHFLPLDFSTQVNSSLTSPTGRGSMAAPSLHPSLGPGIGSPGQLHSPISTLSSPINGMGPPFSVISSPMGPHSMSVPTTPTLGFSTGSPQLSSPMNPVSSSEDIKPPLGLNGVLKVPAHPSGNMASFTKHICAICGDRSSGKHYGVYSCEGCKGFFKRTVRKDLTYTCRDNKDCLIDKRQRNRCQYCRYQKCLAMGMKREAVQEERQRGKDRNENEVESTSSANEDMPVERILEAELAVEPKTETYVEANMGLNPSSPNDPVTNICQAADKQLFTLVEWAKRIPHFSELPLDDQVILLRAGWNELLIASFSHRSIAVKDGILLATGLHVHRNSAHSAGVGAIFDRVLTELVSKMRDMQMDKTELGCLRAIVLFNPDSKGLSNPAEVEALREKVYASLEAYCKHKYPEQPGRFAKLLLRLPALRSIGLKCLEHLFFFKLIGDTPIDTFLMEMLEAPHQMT

Read-out in assay [17]: Monocyte Chemoattractant Protein-1 (MCP1), CCL2 (gene 6347)
The assay can be described thus: BSK_3C_MCP1: BioMAP Diversity Plus: 3C Assay for Monocyte Chemoattractant Protein-1 (MCP1) Biomarker Activity (AID 2283017). Conditions: primary human endothelial cells (HUVEC); actives raise or lower the signal. The gist of the method: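 Endothelial cells from human umbilical vein are dosed with chemical, cultured 24 h, then assayed for MCP-1 by ELISA; both increases and decreases are modelled against DMSO controls.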

Assay [18] has as its target Retinoic acid receptor alpha (Homo sapiens) (UniProt P10276). In words: ATG_RARa_TRANS: Attagene TRANS-FACTORIAL HepG2 Assay for human Retinoic Acid Receptor alpha (RARa) (AID 2283005; active = hit-call score of the fitted dose curve at least 0.9, where 1 is the maximum). The gist of the method:
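Reporter transcripts, measured by RT-PCR with fluorescent labeling and capillary electrophoresis after 24 h dosing, reflect activity of an exogenous human RARa–GAL4 fusion in transiently transfected HepG2. Fitted for increase relative to DMSO.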

The target of assay [19] is human Retinoic Acid Receptor gamma (RARg), RARG (gene 5916) (UniProt P13631). The assay can be described thus: ATG_RARg_TRANS: Attagene TRANS-FACTORIAL HepG2 Assay for human Retinoic Acid Receptor gamma (RARg) (AID 2283009; active = hit-call score of the fitted dose curve at least 0.9, where 1 is the maximum). In short, it runs like this:
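Gain-of-signal relative to DMSO is reported from fluorescent capillary electrophoresis of RT-PCR reporter products. These came from HepG2 cells expressing transfected RARg-GAL4 chimeras with UAS reporters, harvested 24 h after dosing.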

Assay [20] addresses human RAR-related Orphan Receptor gamma (RORg), RORC (gene 6097) (UniProt P51449). In words: ATG_RORg_TRANS: Attagene TRANS-FACTORIAL HepG2 Assay for human RAR-related Orphan Receptor gamma (RORg) (AID 2283011; active = hit-call score of the fitted dose curve at least 0.9, where 1 is the maximum). The gist of the method:
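Activity is scored as increase in GAL4-UAS reporter mRNA over DMSO, detected by fluorescent RT-PCR and capillary electrophoresis in HepG2 cells transiently expressing a RORg-Gal4 chimera, 24 h after dosing.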

What is called AC50 is the concentration giving half of the maximal activity seen.

Sequence of human Peroxisome Proliferator-activated Receptor delta (PPARd), PPARD (gene 5467) (Q03181 whole entry, looked up, the tested form may be a part): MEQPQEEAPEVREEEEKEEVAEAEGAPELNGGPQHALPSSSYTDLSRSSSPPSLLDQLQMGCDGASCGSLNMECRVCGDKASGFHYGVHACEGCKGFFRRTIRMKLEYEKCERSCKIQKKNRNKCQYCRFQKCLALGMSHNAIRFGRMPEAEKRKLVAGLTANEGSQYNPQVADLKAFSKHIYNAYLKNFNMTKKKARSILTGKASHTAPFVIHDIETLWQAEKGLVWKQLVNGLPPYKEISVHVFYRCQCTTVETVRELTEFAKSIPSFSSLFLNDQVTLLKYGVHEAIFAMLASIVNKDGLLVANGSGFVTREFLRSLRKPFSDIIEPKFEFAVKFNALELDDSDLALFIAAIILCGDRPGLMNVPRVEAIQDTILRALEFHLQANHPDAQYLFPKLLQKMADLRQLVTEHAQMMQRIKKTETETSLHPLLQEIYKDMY
Sequence of human Peroxisome Proliferator-activated Receptor alpha (PPARa), PPARA (gene 5465) (Q07869 whole entry, looked up, the tested form may be a part): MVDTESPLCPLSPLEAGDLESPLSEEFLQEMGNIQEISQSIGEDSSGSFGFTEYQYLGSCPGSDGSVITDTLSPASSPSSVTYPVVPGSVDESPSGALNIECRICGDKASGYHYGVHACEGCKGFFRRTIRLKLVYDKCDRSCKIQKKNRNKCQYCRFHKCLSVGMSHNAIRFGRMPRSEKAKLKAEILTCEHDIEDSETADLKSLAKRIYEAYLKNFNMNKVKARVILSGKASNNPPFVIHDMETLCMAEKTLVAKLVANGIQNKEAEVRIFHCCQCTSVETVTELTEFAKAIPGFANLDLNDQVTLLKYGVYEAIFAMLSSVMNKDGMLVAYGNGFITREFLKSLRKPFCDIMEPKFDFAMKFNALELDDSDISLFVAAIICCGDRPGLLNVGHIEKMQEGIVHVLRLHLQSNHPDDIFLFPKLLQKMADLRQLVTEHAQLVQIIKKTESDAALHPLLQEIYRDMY
Sequence of human Retinoic Acid Receptor beta (RARb), RARB (gene 5915) (P10826 whole entry, looked up, the tested form may be a part): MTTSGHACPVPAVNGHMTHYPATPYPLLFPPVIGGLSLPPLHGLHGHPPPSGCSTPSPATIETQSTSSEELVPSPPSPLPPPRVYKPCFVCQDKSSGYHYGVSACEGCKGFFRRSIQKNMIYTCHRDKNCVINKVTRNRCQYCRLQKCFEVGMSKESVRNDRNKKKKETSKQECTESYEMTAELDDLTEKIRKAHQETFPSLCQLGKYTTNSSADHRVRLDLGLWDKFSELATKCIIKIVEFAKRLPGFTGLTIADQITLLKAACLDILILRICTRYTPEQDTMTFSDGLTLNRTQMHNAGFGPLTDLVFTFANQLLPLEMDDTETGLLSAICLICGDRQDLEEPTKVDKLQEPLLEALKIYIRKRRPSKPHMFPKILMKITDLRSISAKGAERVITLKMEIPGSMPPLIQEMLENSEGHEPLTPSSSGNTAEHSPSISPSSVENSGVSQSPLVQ
Sequence of human Retinoid X Receptor beta (RXRb), RXRB (gene 6257) (P28702 whole entry, looked up, the tested form may be a part): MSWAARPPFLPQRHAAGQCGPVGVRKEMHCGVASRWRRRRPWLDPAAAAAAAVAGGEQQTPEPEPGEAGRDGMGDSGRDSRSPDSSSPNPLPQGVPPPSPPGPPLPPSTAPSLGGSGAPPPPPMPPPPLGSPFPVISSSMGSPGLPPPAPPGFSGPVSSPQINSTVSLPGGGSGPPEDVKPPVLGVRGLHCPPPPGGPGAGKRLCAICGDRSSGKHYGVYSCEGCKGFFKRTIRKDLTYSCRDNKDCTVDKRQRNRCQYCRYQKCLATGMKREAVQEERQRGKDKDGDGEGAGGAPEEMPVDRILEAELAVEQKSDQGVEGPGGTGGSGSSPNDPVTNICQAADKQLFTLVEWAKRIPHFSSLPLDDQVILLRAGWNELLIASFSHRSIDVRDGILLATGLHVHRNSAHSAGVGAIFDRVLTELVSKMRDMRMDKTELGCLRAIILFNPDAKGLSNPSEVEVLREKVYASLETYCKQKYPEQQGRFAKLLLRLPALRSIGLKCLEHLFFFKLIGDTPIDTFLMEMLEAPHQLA
Sequence of Nuclear receptor subfamily 1 group I member 2 (Homo sapiens) (O75469 whole entry, looked up, the tested form may be a part): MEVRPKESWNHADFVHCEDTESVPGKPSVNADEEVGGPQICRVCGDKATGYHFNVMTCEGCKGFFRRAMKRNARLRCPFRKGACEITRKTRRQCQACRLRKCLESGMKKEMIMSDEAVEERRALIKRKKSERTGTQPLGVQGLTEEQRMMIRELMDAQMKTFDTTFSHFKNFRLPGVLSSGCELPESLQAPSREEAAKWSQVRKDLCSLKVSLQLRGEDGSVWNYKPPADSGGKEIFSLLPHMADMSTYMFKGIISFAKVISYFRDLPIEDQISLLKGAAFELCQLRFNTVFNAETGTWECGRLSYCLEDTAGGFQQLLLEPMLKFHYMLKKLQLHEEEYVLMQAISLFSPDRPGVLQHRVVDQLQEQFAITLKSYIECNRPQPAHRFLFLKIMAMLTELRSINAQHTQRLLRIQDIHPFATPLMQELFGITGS
Sequence of E-selectin (Homo sapiens) (P16581 whole entry, looked up): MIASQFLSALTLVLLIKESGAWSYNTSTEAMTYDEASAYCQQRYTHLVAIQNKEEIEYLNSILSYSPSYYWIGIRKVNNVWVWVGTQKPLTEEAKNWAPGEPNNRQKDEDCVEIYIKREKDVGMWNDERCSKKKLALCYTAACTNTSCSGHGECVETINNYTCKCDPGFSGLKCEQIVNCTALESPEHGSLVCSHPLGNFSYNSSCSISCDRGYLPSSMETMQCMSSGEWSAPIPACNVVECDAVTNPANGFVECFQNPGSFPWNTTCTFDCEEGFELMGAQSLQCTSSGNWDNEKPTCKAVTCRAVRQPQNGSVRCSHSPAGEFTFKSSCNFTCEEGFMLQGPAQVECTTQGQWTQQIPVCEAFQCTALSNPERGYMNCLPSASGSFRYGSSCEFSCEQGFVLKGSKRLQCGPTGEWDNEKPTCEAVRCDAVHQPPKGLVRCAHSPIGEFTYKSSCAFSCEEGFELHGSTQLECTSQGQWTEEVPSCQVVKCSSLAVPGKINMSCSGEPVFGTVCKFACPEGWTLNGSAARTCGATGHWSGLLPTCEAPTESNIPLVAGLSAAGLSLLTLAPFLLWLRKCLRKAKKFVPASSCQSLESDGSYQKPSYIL
Sequence of human Thyroid Receptor alpha (THRa1), THRA (gene 7067) (P10827 whole entry, looked up, the tested form may be a part): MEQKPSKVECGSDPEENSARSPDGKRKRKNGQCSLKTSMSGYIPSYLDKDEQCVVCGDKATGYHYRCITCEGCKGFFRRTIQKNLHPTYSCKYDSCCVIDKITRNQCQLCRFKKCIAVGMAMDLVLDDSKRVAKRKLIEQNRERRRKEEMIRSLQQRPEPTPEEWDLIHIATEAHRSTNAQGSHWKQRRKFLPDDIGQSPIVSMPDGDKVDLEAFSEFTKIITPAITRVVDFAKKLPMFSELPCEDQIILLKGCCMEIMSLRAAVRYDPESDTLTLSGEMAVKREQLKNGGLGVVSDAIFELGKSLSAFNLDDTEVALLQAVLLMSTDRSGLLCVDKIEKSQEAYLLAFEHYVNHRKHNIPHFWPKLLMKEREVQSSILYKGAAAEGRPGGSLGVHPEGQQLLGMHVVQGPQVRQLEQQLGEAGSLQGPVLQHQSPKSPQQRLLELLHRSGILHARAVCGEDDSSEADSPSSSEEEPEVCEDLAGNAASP

Consider `COP(=S)(OC)Oc1ccc([N+](=O)[O-])c(C)c1`, for which the outcome in assay [1], in [2], in [3], in assay [4], in [5] and in [8] was inactive. The molecule was called inactive in assay [9], in assay [10], in assay [11], in assay [12], in [13] and in [14]. Also, the half-maximal activity concentration (AC50) in assay [6] is 25.6 µM (active); in [7], 32.6 µM (active).
With `COC(=O)c1c(C(F)F)nc(C(F)(F)F)c(C2=NCCS2)c1CC(C)C`, the outcome in assay [1], in assay [3], in [4], in [5], in assay [15] and in assay [16] was inactive. For the same molecule, the call in [10], in assay [12], in assay [13] and in assay [17] was inactive. Moreover, the concentration at half-maximal activity (AC50) was 6.71 µM (active) in assay [2]; 36.9 µM (active) in assay [6]; 45.5 µM (active) in [7]; 0.431 µM (active) in assay [8]; 17.6 µM (active) in assay [14].
`COc1cc(Cl)c(OC)cc1Cl`: the outcome in assay [1], in assay [2], in assay [3], in [5], in assay [15] and in assay [18] was inactive. The outcome in assay [6], in assay [7], in assay [8], in [19], in [16] and in [10] was inactive. For the same molecule, the outcome in assay [11], in [12], in assay [13], in assay [17] and in assay [14] was inactive.
In the case of `Cc1ccc(N=CN(C)C=Nc2ccc(C)cc2C)c(C)c1`, the AC50 in [1] was 16.4 µM (active); in assay [2], 38.6 µM (active); in [5] it was 30.3 µM (active); in assay [6], 15.3 µM (active); in assay [12] it was 33 µM (active); in assay [13], 35.1 µM (active). Also, in assay [14], the AC50 was 31.4 µM (active). Also, the molecule was classed as inactive in assay [3], in assay [15] and in [8].
For the molecule `COCC(=O)N(c1c(C)cccc1C)C(C)C(=O)OC` (configuration not stated), the outcome in assay [1], in [2], in assay [3], in assay [5], in [18] and in assay [6] was inactive. Also, the molecule was called inactive in assay [7], in assay [8], in assay [16], in assay [12], in assay [13] and in assay [14].
Take `CC(C)C1(C)N=C(c2ncccc2C(=O)O)NC1=O` (configuration not stated): the result in [1], in [2], in assay [3], in assay [4], in assay [5] and in assay [6] was inactive. For the same molecule, the outcome in [7], in assay [9], in [20], in [16], in assay [12] and in assay [13] was inactive. For the same molecule, the outcome in assay [17] and in assay [14] was inactive.
